The values that follow come from PubChem BioAssay (NCATS).

Records with an inconclusive call do not appear. Values without a mark were called inactive. Activity calls are given as the source filed them. The call rests on the fitted dose curve; in most records, active means well fitted cell-killing curve with a large enough effect; inconclusive means small, poorly fitted or top-dose-only effect, or effect the other way; inactive means no such curve, though single readings can be large or run the other way.
Potency means the concentration at half of the fitted maximal effect.

The assay can be described thus: Quantitative High-Throughput drug screen in 47 multiple myeloma cell lines against the NCATS MIPE library collection: LP1_DSMZ cell viability assay (AID 1918982). Further: nearly all actives have a fitted effect of over 35% in size. Particulars: LP1 myeloma viability, CellTiter-Glo ATP luminescence, 48 h; series mostly up to 45.8 µM; viability (% of control): at the top concentration. An excerpt:
PI: Beverly A. Mock Ph.D.
Laboratory of Cancer Biology and Genetics,
Center for Cancer Research, National Cancer Institute,
National Institute of Health, Bethesda, Maryland
Drug resistance and disease progression are common in multiple myeloma (MM) patients, underscoring the need for new therapeutic combinations. […] We hypothesized that effective combinations would reduce MYC expression and enhance p16 activity. […] These preclinical data identify potentially useful drug combinations for evaluation in drug-resistant MM and reveal potential mechanisms of combined drug sensitivity.
Described herein is the primary MIPE qHTS used to cherrypick compounds. Validated compounds were then further tested for potential synergistic activiy.
[1] Peat TJ, Gaikwad SM, Dubois W, Gyabaah-Kessie N, Zhang S, Gorjifard S, Phyo Z, Andres M, Hughitt VK, Simpson RM, Miller MA, Girvin AT, Taylor A, Williams D, D'Antonio N, Zhang Y, Rajagopalan A, Flietner E, Wilson K, Zhang X, Shinn P, Klumpp-Thomas C, McKnight C, Itkin Z, Chen L, Kazandijian D, Zhang J, Michalowski AM, Simmons JK, Keats J, Thomas CJ, Mock BA. Drug combinations identified by high-throughput screening promote cell cycle transition and upregulate Smad pathways in myeloma. Cancer Lett. 2023 Aug 1;568:216284. doi: 10.1016/j.canlet.2023.216284. Epub 2023 Jun 24. PMID: 37356470; PMCID: PMC10408729.
SEQUENCE No. (e.g., 1, 2, 3, etc.); […] (e.g., Cells, Incubation, Reagent, etc.); VALUE and DESCRIPTION.
1; Cells; 5 uL; white, solid bottom 1536-well Greiner assay plate.
2; Compounds; 23 nL; Kalypsis pin tool (Wako USA) equipped with a 1536-well pin head to transfer to the assay plates.
3; Incubation; 48 hours; 37C incubation.
4; Reagent;5uL; CellTiter Glo (Promega).
5; Detector; 425V; Luminescence; Viewlux PerkinElmer.
NOTES (numbers refer to Sequence numbers above)
1. The cell-based screening methods employed in this study were like those previously published. Briefly, the corresponding myeloma cell lines were screened in 1,536-well plates with 500 cells, 5-uL per well for inhibition of cell viability (assessed by measuring ATP levels with CellTiterGlo).
2. NCATS MIPE 4.0 library of approved and investigational drugs were added using the Kalypsis pin tool. Wells treated with DMSO only for 100% viability and media only for 0% viability were used as controls.
3. The assay plates were covered and incubated for 48 hours in a 37C, 5% CO2 incubator with controlled humidity.
4. After 48 hours, CellTilter-GloTM luminescent substrate mix (Promega) reagent was added to the assay plate and plates we incubated for 5 min at room temperature.
5. Signal was measured as median relative luminescence units on a ViewLux (PerkinElmer) multiplate reader.
[1] Heske CM, Davis MI, Baumgart JT, Wilson K, Gormally MV, Chen L, Zhang X, Ceribelli M, Duveau DY, Guha R, Ferrer M, Arnaldez FI, Ji J, Tran HL, Zhang Y, Mendoza A, Helman LJ, Thomas CJ. Matrix Screen Identifies Synergistic Combination of PARP Inhibitors and Nicotinamide Phosphoribosyltransferase (NAMPT) Inhibitors in Ewing Sarcoma. Clin Cancer Res. 2017 Dec 1;23(23):7301-7311. doi: 10.1158/1078-0432.CCR-17-1121. Epub 2017 Sep 12. PMID: 28899971; PMCID: PMC6636827.
For orientation: In ATP-based viability assays light output follows the ATP content of the culture.
In the case of `COCCOc1ccc2c(c1)ncn2-c1ccc2cccc(N3CCC(N)CC3)c2n1`, the Potency was 2090 nM (active). Still for that read-out and setting: to `C=CC(=O)Nc1cccc(Oc2nc(Nc3ccc(N4CCN(C)CC4)cc3OC)ncc2Cl)c1` belongs 20900 nM (active).

Take `O=C(C=Cc1cccc(S(=O)(=O)Nc2ccccc2)c1)NO`: the Potency was 2700 nM (active).

In the case of `Cc1coc2c1C(=O)C(=O)c1c-2ccc2c1CCCC2(C)C`, the Potency was 4180 nM (active). The same measure, in the same setting: to `CN(c1ncccc1CNc1nc(Nc2ccc3c(c2)CC(=O)N3)ncc1C(F)(F)F)S(C)(=O)=O` belongs 8330 nM (active); to `COc1cc2c(Oc3ccc(-c4cnc(Nc5ccc(F)cc5)n(C)c4=O)cc3F)ccnc2cc1OCCCN1CCOCC1`, 11800 nM (active).

`CC(C)(O)CCc1ccc(OCc2cc(-c3cccc(OC(F)F)c3)c3ncccc3c2)cc1`: the “viability (% of control)” value was 99.5%. Still for that read-out and setting: as for `CNC(=O)c1ccc(-c2cnc3ncc(Cc4ccc5ncccc5c4)n3n2)cc1F`, the figure is 98.3%.

As for `O=C(Cc1ccc(-c2ccc(OCCN3CCOCC3)cc2)cn1)NCc1ccccc1`, the Potency is 41.8 nM (active). The same measure, in the same setting: to `CN[C@H]1CCc2cc(OC)c(OC)c(OC)c2-c2ccc(OC)c(=O)cc21` belongs 1.5 nM (active). Consider `O=C(Nc1cc(C(F)(F)F)cc(C(F)(F)F)c1)c1cc(Cl)ccc1O`, for which the Potency is 469 nM (active). In the case of `COc1cc2c(NC3CCN(C(C)C)CC3)nc(C3CCCCC3)nc2cc1OCCCN1CCCC1`, the Potency was 5260 nM (active). With `Nc1ccccc1NC(=O)c1ccc(CNC(=O)OCc2cccnc2)cc1`, the Potency is 1660 nM (active).

For `COc1cc2ncn(-c3cc(OCc4ccccc4C(F)(F)F)c(C(N)=O)s3)c2cc1OC`, the Potency was 935 nM (active). The same measure, in the same setting: as for `CC1(C)CCC(c2ccc(Cl)cc2)=C(CN2CCN(c3ccc(C(=O)NS(=O)(=O)c4ccc(N[C@H](CCN5CCOCC5)CSc5ccccc5)c(S(=O)(=O)C(F)(F)F)c4)cc3)CC2)C1`, the figure is 20900 nM (active). As for `O=C(c1cncc(Br)c1)N1CCC(N2CCCC2)CC1`, the “viability (% of control)” value was 101%. Take `CN1CCN(Cc2ccc(NC(=O)Nc3ccc(Oc4cc(NC(=O)C5CC5)ncn4)cc3)cc2C(F)(F)F)CC1`: the Potency was 372 nM (active).

On to `COc1ccc(F)c(F)c1C(=O)c1cnc(NC2CCN(S(C)(=O)=O)CC2)nc1N`, for which the Potency is 2960 nM (active). On the same count and under the same terms, to `Cc1cn(-c2cc(NC(=O)c3ccc(C)c(Nc4nccc(-c5cccnc5)n4)c3)cc(C(F)(F)F)c2)cn1` belongs 23500 nM (active); to `CN1CC[C@@H](c2c(O)cc(O)c3c(=O)cc(-c4ccccc4Cl)oc23)[C@@H](O)C1`, 66.2 nM (active); to `CCOc1cc2ncc(C#N)c(Nc3ccc(F)c(Cl)c3)c2cc1NC(=O)C=CCN(C)C`, 10500 nM (active).

`Nc1nccc(Oc2ccc(NC(=O)c3c[nH]cc(-c4ccc(F)cc4)c3=O)cc2F)c1Cl`: the Potency is 18700 nM (active).

With `CC(C)C[C@H](NC(=O)CNC(=O)c1cc(Cl)ccc1Cl)B(O)O`, the Potency is 132 nM (active). On the same count and under the same terms, as for `O=C(Nc1ncc(-c2cc(C(F)F)nn2-c2c(Cl)cccc2Cl)s1)C1CC1`, the figure is 1050 nM (active); as for `O=C(O)c1ccc2cc(-c3ccc(O)c(C45CC6CC(CC(C6)C4)C5)c3)ccc2c1`, 20900 nM (active). As for `Cc1nc(Nc2n[nH]c3c2CN(C(=O)N[C@H](CN(C)C)c2ccccc2)C3(C)C)c2sccc2n1`, the Potency was 7.9 nM (active). As to `CC[C@@H]1C(=O)N(C)c2cnc(Nc3ccc(C(=O)NC4CCN(C)CC4)cc3OC)nc2N1C1CCCC1`, the Potency is 166 nM (active). Turning to `Cc1nc2cnc3ccc(C#Cc4cccnc4)cc3c2n1-c1ccc(C(C)(C)C#N)cc1`, the Potency was 83.3 nM (active). On the same count and under the same terms, as for `CNc1nccc(-c2cccnc2Oc2cc(C(=O)Nc3cccc(C(F)(F)F)c3)ccc2C)n1`, the figure is 23500 nM (active). With `CCN1CCN(CC(=O)Nc2ccc(-c3cccc4c(=O)cc(N5CCOCC5)oc34)c3sc4ccccc4c23)CC1`, the Potency is 1480 nM (active). Same read-out and setting: as for `O=C(Nc1cn[nH]c1-c1nc2ccc(CN3CCOCC3)cc2[nH]1)NC1CC1`, the figure is 4690 nM (active). With `CCN(CC)CCNC(=O)c1ccc2nc(-c3ccccc3)c(-c3ccc(CN4CCC(n5c(=O)[nH]c6ccccc65)CC4)cc3)nc2c1`, the Potency is 18700 nM (active).

Turning to `COCCn1c2c([n+](Cc3cnccn3)c1C)C(=O)c1ccccc1C2=O`, the Potency was 13.2 nM (active). Still for that read-out and setting: to `NCC(=O)Nc1ccc(-n2nc(C(F)(F)F)cc2-c2ccc3c(ccc4ccccc43)c2)cc1` belongs 23500 nM (active). Regarding `C=CC(=O)Nc1cc2c(Nc3ccc(F)c(Cl)c3)ncnc2cc1C#CC(C)(C)N1CCN(C)CC1`, the Potency is 9350 nM (active). Turning to `CC(C)c1cnn2c(NCc3ccccc3)cc(N[C@@H](CO)[C@H](O)CO)nc12`, the Potency is 264 nM (active). Still for that read-out and setting: as for `Cc1ccc(-c2ncn(-c3ccc(Nc4nccc(-c5cccc(N6CCOCC6)c5)n4)cc3)n2)cn1`, the figure is 132 nM (active); as for `O=c1[nH]nc(Sc2ncc([N+](=O)[O-])s2)n1-c1ccc2c(c1)OCCO2`, 6620 nM (active). Same read-out and setting: to `Nc1ncnc2c1c(-c1cnc3[nH]ccc3c1)nn2C1CCCC1` belongs 148 nM (active); to `CCc1c2c(nc3ccc(O)cc13)-c1cc3c(c(=O)n1C2)COC(=O)[C@]3(O)CC`, 662 nM (active).
